These results are taken from ChEMBL document CHEMBL2218924, “A broad activity screen in support of a chemogenomic map for kinase signalling research and drug discovery” (Biochem J, 2013).

Experiment [1] concerns the target Insulin receptor (Homo sapiens) (UniProt P06213). To be noted: at 10 µM.
The target is the same in experiment [2]. Particulars: at 1 µM.
Experiment [3] shares this target. Particulars: at 10 µM. This is another data set of the same source.
For experiment [4], the target named is Interleukin-1 receptor-associated kinase 1 (Homo sapiens) (UniProt P51617). To be noted: at 1 µM.
Sequence of Interleukin-1 receptor-associated kinase 1 (Homo sapiens) (P51617 whole entry, looked up): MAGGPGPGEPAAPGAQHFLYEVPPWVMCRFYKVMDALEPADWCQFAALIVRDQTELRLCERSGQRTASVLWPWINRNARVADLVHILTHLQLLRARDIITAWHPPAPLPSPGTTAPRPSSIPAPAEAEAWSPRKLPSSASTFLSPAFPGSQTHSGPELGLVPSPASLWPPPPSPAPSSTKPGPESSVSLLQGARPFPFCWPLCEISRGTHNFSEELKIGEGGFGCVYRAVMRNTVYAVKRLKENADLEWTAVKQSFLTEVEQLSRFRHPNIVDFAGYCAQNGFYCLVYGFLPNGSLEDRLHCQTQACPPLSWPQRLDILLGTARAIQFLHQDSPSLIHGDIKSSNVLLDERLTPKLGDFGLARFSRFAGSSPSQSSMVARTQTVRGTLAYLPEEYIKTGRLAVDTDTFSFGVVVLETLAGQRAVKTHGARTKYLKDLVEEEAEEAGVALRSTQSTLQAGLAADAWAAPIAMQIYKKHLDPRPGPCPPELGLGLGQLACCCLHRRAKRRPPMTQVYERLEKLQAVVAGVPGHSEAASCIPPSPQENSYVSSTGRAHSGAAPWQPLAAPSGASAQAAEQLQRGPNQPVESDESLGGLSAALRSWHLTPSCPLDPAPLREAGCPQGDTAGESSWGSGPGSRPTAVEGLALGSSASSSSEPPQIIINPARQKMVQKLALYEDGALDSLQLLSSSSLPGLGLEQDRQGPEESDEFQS
Experiment [5] shares this target. To be noted: at 10 µM.
For experiment [6], the target named is T1, Interleukin-1 receptor-associated kinase 4 (Homo sapiens) (UniProt Q9NWZ3).
T1 sequence (whole entry): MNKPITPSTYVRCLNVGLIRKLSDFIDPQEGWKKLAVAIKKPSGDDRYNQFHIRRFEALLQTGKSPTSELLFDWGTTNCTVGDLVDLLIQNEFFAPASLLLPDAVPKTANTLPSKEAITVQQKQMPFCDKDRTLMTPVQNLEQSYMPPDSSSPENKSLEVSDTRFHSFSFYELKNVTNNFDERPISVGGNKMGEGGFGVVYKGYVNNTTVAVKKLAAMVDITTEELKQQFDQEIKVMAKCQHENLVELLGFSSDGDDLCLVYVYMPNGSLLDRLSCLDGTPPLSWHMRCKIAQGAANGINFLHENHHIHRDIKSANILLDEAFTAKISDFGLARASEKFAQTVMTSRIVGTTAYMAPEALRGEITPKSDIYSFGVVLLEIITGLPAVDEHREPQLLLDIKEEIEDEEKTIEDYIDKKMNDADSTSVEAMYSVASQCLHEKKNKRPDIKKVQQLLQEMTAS
Particulars: at 1 µM.

Experiment [7] addresses T1, Interleukin-1 receptor-associated kinase 4 (Homo sapiens). To be noted: at 10 µM.
The target in experiment [8] is Insulin receptor-related protein (Homo sapiens) (UniProt P14616). Particulars: at 1 µM.
Sequence of Insulin receptor-related protein (Homo sapiens) (P14616 27-742 limits assumed): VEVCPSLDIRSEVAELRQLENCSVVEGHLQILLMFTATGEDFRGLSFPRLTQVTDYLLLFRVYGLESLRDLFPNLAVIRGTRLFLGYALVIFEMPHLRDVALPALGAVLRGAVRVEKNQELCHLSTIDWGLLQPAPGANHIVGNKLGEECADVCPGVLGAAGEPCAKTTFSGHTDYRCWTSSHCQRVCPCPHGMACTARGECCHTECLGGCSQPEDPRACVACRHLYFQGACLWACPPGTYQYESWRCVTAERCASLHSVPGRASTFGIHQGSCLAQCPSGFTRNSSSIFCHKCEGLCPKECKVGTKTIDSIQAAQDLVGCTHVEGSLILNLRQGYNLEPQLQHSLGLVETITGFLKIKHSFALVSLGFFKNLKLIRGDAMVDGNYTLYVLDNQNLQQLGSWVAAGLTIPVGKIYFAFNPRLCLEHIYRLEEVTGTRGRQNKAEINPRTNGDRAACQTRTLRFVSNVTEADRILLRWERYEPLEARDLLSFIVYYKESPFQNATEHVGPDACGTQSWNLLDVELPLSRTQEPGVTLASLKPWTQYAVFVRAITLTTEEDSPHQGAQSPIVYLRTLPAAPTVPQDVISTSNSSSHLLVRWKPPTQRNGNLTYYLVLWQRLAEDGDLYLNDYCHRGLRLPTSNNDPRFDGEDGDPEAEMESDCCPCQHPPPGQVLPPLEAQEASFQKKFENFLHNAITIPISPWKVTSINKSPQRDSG
Sequence of Insulin receptor-related protein (Homo sapiens) (P14616 747-1297 limits assumed): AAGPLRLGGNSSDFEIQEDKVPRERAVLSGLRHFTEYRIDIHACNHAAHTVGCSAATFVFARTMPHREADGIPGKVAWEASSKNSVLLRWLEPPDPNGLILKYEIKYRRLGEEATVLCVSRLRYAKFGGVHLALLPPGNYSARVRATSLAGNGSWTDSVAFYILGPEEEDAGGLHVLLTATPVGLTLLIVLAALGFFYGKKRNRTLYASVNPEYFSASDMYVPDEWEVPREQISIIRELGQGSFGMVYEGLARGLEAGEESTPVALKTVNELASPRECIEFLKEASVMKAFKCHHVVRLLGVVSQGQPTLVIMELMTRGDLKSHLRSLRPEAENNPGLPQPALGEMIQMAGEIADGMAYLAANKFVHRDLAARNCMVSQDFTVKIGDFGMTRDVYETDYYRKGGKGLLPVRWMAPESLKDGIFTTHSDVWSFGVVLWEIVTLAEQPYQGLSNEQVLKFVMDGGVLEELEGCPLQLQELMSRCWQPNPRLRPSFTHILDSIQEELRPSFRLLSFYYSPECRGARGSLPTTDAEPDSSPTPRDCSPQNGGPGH
Experiment [9] has the same target. To be noted: at 10 µM.
Experiment [10] concerns the target T2, Tyrosine-protein kinase ITK/TSK (Homo sapiens) (UniProt Q08881).
T2 sequence (whole entry): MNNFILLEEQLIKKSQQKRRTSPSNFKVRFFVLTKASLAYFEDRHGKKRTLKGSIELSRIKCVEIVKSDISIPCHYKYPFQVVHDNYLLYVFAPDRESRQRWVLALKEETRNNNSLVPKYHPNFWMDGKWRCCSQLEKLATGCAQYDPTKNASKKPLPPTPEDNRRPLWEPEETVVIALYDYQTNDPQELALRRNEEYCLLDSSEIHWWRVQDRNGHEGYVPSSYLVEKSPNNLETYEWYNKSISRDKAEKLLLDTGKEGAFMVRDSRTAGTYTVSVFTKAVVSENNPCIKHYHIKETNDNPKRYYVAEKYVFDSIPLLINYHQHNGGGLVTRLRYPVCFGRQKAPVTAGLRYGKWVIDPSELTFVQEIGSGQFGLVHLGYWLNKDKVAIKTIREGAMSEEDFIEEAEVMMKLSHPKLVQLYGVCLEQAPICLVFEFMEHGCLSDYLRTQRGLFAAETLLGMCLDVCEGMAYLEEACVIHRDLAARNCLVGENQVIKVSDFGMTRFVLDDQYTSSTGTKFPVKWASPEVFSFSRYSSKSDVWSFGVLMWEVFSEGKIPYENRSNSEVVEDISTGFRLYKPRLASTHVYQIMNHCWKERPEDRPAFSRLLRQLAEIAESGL
To be noted: at 1 µM.

For experiment [11], the target named is T2, Tyrosine-protein kinase ITK/TSK (Homo sapiens). To be noted: at 10 µM.
The target of experiment [12] is Tyrosine-protein kinase JAK2 (Homo sapiens) (UniProt O60674). To be noted: at 1 µM.
Sequence of Tyrosine-protein kinase JAK2 (Homo sapiens) (O60674 whole entry): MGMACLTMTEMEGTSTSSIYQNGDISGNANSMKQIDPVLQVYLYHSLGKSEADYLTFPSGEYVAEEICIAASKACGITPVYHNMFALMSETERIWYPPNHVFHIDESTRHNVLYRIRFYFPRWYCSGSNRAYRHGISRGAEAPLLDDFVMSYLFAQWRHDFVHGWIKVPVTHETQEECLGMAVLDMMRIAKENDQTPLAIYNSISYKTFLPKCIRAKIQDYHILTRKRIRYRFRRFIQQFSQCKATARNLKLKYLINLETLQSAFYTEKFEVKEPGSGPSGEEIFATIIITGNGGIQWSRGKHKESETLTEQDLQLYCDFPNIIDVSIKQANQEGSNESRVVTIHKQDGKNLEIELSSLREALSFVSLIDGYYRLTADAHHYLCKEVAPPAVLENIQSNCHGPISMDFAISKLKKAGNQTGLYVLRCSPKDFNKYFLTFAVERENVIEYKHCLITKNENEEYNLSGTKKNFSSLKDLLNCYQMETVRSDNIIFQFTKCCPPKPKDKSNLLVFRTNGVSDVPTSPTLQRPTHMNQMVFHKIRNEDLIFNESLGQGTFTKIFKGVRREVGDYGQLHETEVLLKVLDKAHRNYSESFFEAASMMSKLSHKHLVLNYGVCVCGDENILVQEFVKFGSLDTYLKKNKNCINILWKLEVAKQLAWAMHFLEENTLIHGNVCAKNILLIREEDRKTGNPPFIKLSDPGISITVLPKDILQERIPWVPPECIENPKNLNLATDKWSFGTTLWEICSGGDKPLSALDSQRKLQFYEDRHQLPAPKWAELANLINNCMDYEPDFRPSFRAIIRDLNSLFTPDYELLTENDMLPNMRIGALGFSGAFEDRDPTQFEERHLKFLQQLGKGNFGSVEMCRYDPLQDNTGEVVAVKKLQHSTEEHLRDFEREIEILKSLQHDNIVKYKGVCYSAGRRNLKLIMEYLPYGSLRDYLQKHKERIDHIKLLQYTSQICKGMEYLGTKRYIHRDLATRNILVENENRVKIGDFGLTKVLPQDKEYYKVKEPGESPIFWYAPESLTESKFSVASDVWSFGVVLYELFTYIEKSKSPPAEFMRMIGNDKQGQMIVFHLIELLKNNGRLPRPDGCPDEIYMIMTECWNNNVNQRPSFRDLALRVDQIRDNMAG
Experiment [13] shares this target. To be noted: at 10 µM.
Experiment [14] addresses T3, Tyrosine-protein kinase JAK3 (Homo sapiens) (UniProt P52333).
T3 sequence (whole entry): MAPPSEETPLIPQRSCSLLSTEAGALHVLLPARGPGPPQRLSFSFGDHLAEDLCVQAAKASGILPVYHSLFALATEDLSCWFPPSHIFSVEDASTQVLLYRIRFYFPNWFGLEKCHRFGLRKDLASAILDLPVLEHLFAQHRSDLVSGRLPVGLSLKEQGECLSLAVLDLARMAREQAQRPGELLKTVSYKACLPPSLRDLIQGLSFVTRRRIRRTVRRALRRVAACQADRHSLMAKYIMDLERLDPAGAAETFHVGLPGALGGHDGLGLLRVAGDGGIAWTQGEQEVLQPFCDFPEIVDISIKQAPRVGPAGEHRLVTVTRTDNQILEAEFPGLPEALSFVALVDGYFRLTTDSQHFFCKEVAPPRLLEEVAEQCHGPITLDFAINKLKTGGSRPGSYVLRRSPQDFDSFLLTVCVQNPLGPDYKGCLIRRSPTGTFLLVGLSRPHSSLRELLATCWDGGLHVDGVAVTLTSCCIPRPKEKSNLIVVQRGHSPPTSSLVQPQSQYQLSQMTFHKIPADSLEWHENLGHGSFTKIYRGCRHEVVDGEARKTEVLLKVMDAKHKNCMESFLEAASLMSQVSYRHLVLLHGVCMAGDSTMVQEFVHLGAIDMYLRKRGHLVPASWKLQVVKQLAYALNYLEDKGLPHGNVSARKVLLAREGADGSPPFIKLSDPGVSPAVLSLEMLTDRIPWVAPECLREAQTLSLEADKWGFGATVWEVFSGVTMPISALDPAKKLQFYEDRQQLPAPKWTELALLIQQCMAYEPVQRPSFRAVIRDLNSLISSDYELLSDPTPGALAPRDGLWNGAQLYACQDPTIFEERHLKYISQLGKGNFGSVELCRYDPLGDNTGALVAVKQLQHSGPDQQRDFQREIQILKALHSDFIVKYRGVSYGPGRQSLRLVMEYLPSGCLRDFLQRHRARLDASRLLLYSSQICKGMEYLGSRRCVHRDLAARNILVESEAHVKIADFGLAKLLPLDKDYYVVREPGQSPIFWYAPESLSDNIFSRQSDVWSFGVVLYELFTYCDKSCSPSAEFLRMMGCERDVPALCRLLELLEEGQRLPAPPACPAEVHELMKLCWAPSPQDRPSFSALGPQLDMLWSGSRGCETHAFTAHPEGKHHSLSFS
To be noted: at 1 µM.

Experiment [15] addresses T3, Tyrosine-protein kinase JAK3 (Homo sapiens). To be noted: at 10 µM.
The target of experiment [16] is Mitogen-activated protein kinase 8 (Homo sapiens) (UniProt P45983). To be noted: at 1 µM.
Experiment [17] has the same target. To be noted: at 10 µM.
Experiment [18] addresses Mitogen-activated protein kinase 9 (Homo sapiens) (UniProt P45984). To be noted: at 1 µM.
Experiment [19] shares this target. To be noted: at 10 µM.
In experiment [20] the target is Mitogen-activated protein kinase 10 (Homo sapiens) (UniProt P53779). To be noted: at 1 µM.
Sequence of Mitogen-activated protein kinase 10 (Homo sapiens) (P53779 whole entry): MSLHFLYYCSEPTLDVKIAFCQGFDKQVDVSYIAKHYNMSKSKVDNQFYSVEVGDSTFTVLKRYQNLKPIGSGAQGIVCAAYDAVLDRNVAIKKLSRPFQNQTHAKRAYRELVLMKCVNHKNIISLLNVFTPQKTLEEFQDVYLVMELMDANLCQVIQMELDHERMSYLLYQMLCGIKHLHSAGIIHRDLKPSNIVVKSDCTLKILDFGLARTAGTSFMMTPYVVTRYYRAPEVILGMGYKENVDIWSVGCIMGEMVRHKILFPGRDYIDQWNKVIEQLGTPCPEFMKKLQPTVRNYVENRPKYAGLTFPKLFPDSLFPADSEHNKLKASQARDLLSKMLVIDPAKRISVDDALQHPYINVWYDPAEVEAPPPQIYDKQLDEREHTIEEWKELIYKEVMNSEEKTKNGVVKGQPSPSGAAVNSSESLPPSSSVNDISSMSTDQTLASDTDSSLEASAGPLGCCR

Sequence of Insulin receptor (Homo sapiens) (P06213 28-758 limits assumed): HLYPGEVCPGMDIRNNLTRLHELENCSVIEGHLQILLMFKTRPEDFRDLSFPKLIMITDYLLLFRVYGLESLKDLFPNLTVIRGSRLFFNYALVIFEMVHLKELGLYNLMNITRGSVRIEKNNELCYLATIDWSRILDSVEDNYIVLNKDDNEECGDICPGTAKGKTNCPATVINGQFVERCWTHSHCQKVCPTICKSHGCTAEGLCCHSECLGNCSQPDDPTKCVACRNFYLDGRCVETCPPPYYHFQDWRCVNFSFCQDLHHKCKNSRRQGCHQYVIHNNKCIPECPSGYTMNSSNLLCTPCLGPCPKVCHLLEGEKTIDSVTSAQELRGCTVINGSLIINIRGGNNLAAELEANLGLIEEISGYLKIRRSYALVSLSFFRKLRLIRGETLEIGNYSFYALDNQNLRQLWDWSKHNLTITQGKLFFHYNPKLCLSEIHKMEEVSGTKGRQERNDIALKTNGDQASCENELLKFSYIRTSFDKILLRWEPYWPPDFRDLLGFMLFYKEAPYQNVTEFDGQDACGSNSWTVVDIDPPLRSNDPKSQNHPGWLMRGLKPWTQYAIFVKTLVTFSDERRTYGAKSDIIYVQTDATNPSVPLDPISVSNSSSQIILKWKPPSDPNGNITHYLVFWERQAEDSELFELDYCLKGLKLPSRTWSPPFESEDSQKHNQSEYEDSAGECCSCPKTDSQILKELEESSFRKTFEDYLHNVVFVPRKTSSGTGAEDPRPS
Sequence of Insulin receptor (Homo sapiens) (P06213 763-1382 limits assumed): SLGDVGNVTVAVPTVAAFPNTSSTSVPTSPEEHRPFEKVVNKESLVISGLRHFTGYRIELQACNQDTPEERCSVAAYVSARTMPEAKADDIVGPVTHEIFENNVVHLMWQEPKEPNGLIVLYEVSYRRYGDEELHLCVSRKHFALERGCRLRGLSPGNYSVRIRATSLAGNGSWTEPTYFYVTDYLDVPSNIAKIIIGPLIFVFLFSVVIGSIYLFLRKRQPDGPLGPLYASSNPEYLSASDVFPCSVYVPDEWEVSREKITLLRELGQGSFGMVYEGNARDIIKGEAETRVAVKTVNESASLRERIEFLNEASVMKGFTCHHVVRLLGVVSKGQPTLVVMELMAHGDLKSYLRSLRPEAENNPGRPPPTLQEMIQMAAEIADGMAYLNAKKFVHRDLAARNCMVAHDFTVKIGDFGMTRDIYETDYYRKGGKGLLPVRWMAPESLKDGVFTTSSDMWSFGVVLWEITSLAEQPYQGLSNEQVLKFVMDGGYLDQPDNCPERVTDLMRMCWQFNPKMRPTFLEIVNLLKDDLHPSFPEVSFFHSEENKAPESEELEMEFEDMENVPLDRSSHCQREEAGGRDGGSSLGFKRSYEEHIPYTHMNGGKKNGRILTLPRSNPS

For the molecule `Oc1n[nH]c2nnc(-c3c(-c4ccccc4)nn4ccccc34)cc12`, the residual activity worked out at 12% in experiment [1]; 89% in [2]; 75% in experiment [3]; 99% in experiment [4]; 103% in experiment [5]; 75% in experiment [6]. Besides, the residual activity worked out at 89% in [7]; 25% in [8]; 2% in experiment [9]; 99% in experiment [10]; 102% in experiment [11]; 99% in experiment [12]. Further, the residual activity came out at 102% in [13]; 104% in [14]; 100% in experiment [15]; 96% in experiment [16]; 87% in experiment [17]; 93% in experiment [18]. Moreover, the residual activity came out at 92% in [19] and 52% in [20].
With `N#Cc1cnc2cnc(NCc3cccnc3)cc2c1Nc1ccc(F)c(Cl)c1`, the residual activity in experiment [1] worked out at 123%; in experiment [2], 72%; in experiment [3], 52%; in experiment [4], 93%; in [5], 103%; in [6], 64%. Also, the residual activity in experiment [7] was 43%; in experiment [8], 90%; in experiment [9], 89%; in [10] it was 72%; in experiment [11], 48%; in [12] it was 96%. For the same molecule, the residual activity in experiment [13] was found to be 94%; in [14], 82%; in [15], 81%; in experiment [18] it was 95%; in experiment [19] it was 97%.
For `CCN(CC)CCCCN1c2ccccc2Oc2ccc(Cl)cc21`, the residual activity was found to be 112% in experiment [1]; 102% in experiment [2]; 104% in experiment [3]; 111% in [4]; 105% in [5]; 118% in experiment [6]. Moreover, the residual activity in experiment [7] was 107%; in experiment [8] it was 121%; in experiment [9], 102%; in experiment [10], 108%; in experiment [11], 102%; in [12], 107%. Also, the residual activity in experiment [13] was determined as 138%; in [14], 110%; in experiment [15], 142%; in experiment [16] it was 113%; in experiment [17], 91%; in experiment [18] it was 106%. In addition, the residual activity turned out to be 104% in experiment [19] and 111% in experiment [20].
For the molecule `Cn1nc2c3c(cccc31)C(=O)c1ccccc1-2`, the residual activity in experiment [1] is 74%; in [2], 81%; in experiment [3], 63%; in experiment [4], 90%; in experiment [5], 87%; in experiment [6] it was 76%. Also, the residual activity in experiment [7] worked out at 47%; in experiment [8], 103%; in experiment [9], 89%; in experiment [10] it was 100%; in experiment [11], 92%; in experiment [12], 93%. Further, the residual activity in [13] stood at 76%; in experiment [14] it was 101%; in experiment [15], 70%; in [16] it was 85%; in experiment [17], 83%; in [18], 81%. Besides, the residual activity in [19] was 83%; in experiment [20] it was 52%.
As to `Oc1ccc(-c2nc(-c3ccc(F)cc3)c(-c3ccncc3)[nH]2)cc1`, the residual activity in [1] was determined as 126%; in [2] it was 97%; in experiment [3], 90%; in [4], 104%; in experiment [5], 79%; in [7], 88%. In addition, the residual activity in [9] worked out at 98%; in experiment [10], 108%; in experiment [11], 98%; in [12] it was 101%; in [13], 112%; in experiment [14], 108%. In addition, the residual activity is 93% in experiment [15]; 99% in experiment [16]; 79% in experiment [17]; 69% in [18]; 12% in experiment [19]; 10% in [20].
For `CN(C)CCCn1cc(C2=C(c3c[nH]c4ccccc34)C(=O)NC2=O)c2ccccc21`, the residual activity in experiment [1] is 100%; in experiment [2] it was 100%; in experiment [3], 72%; in [4] it was 111%; in [5], 89%; in [6], 121%. Moreover, the residual activity was found to be 53% in [7]; 137% in experiment [8]; 75% in experiment [9]; 121% in experiment [12]; 90% in [13]; 111% in experiment [16]. In addition, in experiment [20], the residual activity worked out at 117%.
Turning to `c1ccc(-c2n[nH]c3c2oc2ccccc23)cc1`, the residual activity came to 96% in experiment [4]; 98% in [5]; 91% in experiment [6]; 68% in experiment [7]; 141% in experiment [8]; 73% in [9]. Moreover, the residual activity in experiment [10] is 98%; in experiment [11], 66%; in experiment [14], 92%; in experiment [15] it was 70%; in [20], 59%.
